Measurements taken from ChEMBL document CHEMBL1961873, “Compounds: GSK PKIS; Assays: Nanosyn kinase panel” (2012).

biological target: Mitogen-activated protein kinase 3 (Homo sapiens) (UniProt P27361); settings: at 0.1 µM
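Further: each value is a mean inhibition figure.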

Sequence of Mitogen-activated protein kinase 3 (Homo sapiens) (P27361 whole entry): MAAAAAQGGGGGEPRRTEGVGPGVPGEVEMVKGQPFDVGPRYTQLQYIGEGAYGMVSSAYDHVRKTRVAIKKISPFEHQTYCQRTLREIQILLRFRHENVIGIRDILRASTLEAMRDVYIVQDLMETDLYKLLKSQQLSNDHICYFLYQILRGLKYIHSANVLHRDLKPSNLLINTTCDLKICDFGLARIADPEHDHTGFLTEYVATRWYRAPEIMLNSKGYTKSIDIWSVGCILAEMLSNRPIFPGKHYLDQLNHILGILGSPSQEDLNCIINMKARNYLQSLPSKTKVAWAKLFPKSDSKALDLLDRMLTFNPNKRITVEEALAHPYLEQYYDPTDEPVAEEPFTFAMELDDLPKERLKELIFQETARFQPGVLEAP

SMILES	inhibition
Cc1ccc(C(=O)NC2CC2)cc1-c1ccc2[nH]ncc2c1	-2.68%
OCc1ccc(-c2nc(-c3ccccn3)c(-c3ccc4c(c3)OCO4)[nH]2)cc1	3.56%
CC(C)c1ccc2c(c1)NC(=O)/C2=N/Nc1ccc(S(N)(=O)=O)cc1	1.56%
CN(C)C(=O)O[C@@H]1CN[C@@H](C#Cc2cc3ncnc(Nc4ccc(OCc5cccc(F)c5)c(Cl)c4)c3s2)C1	3.17%
COc1cccc(-n2nc(C)c3c(N/N=C(\C)c4ccncc4)ncnc32)c1	-1.05%
COC(=O)c1ccc2c(c1)C(=Cc1cc(Br)c(O)c(Br)c1)C(=O)N2	4.78%
Oc1cccc(-c2nc(-c3ccccc3)[nH]c2-c2ccncc2)c1	3.48%
NS(=O)(=O)c1ccc(N/N=C2\C(=O)Nc3ccc(Cl)cc32)cc1	4.87%
COC(=O)Nc1nc2cc(Oc3ccc(NC(=O)Nc4cccc(Br)c4)cc3)ccc2[nH]1	2.94%
COC(=O)c1cncc(/C=C/c2c(C)cc(O)cc2C)c1	3.96%
COc1cc(/C=N/Nc2ncnc3c2cnn3C(C)C)ccc1O	1.63%
CCS(=O)(=O)c1ccc(OC)c(Nc2nccc(N(C)c3ccc4c(C)n[nH]c4c3)n2)c1	4.15%
[O-][S+]1CCN(Cc2ccc(-c3ccc4ncnc(Nc5ccc(OCc6ccccc6)c(Cl)c5)c4c3)o2)CC1	1.32%
c1ccc(Cc2nc3ccc(Nc4ncnc5ccccc45)cc3[nH]2)cc1	2.28%
CCS(=O)(=O)c1ccc(OC)c(Nc2ncc(-c3cccc(OC)c3)o2)c1	-0.18%
CCn1c(-c2nonc2N)nc2ccc(F)cc21	6.33%
